Marburg entry inh: qHTS for inhibitors of binding or entry into cells for Marburg Virus | actives 1.8% (n = 300,000) | AID 540276, 2011 | Potency, µM (highest dose often 37.8 µM), inactives show top-dose activity change, negative = inhibition, usual class: inhibitors | Marburg virus pseudotyped entry inhibition, cell reporter; calls by dose curve; tested in HEK293 cells; note: potency is the fitted concentration of half-maximal effect
HCV inh: qHTS Assay for Inhibitors of Hepatitis C Virus (HCV); Huh7.5.1 HCVcc-Cre infection, luciferase reporter, 44 h; Potency, µM (series often up to 41.8 µM), for the others: at the top dose activity change, negative = inhibition, usual class: inhibitors; actives 3.4% (n = 340,000); active = well fitted inhibition curve with a large enough effect; inconclusive = small, poorly fitted or top-dose-only effect, or another doubt; inactive = no such curve, though single readings can be large or run the other way; note: potency is the fitted concentration of half-maximal effect
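Infectious HCVcc-Cre (~0.5 moi) was added to cells just after compound, with cells seeded 4 h earlier at 1,000 per well. Luciferase activity after 44 h culture reported infection; substrate was incubated 15 min at room temperature before reading.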
FMDV inh: High Throughput Screening for Foot and Mouth Disease Virus Antivirals; Potency, µM (series often up to 57.9 µM), inactives show at the highest dose activity change, negative = inhibition, most hits filed as inhibitors; actives 1.2% (n = 410,000); AID 1159524, 2015; FMDV antiviral cell-based qHTS; calls by dose curve; tested in HEK293T cells; note: read-out not given here; potency is the fitted concentration of half-maximal effect; nearly all actives have a fitted effect of over 45% in size
LASV entry inh: qHTS for Inhibitors of binding or entry into cells for Lassa Virus; actives 1.2% (n = 300,000); Lassa virus pseudotype entry inhibition, cell reporter; Potency, µM (doses to about 37.9 µM), without a hit: top-dose activity change, negative = inhibition, actives largely listed as inhibitors; AID 540256, 2011; calls by dose curve; tested in HEK293 cells; note: potency is the fitted concentration of half-maximal effect; nearly all actives have a fitted effect of over 50% in size
HCMV inh: qHTS Assay for inhibitors of the human cytomegalovirus (HCMV) | HFF cells, HCMV-luciferase reporter, 72 h; hits give low values | activity change, negative = inhibition, % at 57.5 µM | actives 4.5% (n = 410,000) | AID 1259415, 2018; in the data active = activity change below about -60%; inconclusive = no clear call, values can overlap the other calls; inactive = above about -39%
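Human foreskin fibroblasts infected with luciferase-reporter HCMV at MOI 1 PFU/cell, compounds at two doses. Luciferase measured 72 h post infection; normalized to buffer-only basal and Salinomycin (10uM) controls.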
Numbers without * were called inactive; ? = inconclusive; nt = not tested or not shown. Hits are enriched below; roughly 7.9% of the tested compounds scored in any of these assays. % is set by controls: 0 for no effect and ±100 for the full control effect.

SMILES	Marburg entry inh	HCV inh	FMDV inh	LASV entry inh	HCMV inh
COc1ccc(N2CCN(CCCNC(=O)CN3CCN(Cc4ccccc4C)C3=O)CC2)cc1	-3.6%	11.2µM*	-22.4%	-5.8%	?
Cn1cnc([N+](=O)[O-])c1S(=O)(=O)Oc1ccccc1	?	?	25.1µM*	?	42.9
Cc1nc(N/N=C/c2cccc(F)c2)cc(N2CCOCC2)n1	7.94µM*	?	?	-20.2%	11.0
CCOC(=O)C1=C(C)N(c2ccc(OC)cc2)C(=O)/C1=C\c1cccs1	-1.5%	12.6µM*	?	-4.9%	-61.7*
Cc1ccc(C(=O)N2CCc3cc(CNS(=O)(=O)c4cccs4)ccc32)cc1	nt	nt	-29.3%	?	-38.7
COc1cc(SC)ccc1C(=O)Nc1ncc(C)s1	1.46µM*	?	10µM*	?	-82.0*
